The values below come from PubChem BioAssay (NCI).

Common to all, as to test: NCI-60 one-dose screen, 48 h (100 = growth as untreated, 0 = no growth, -100 = all killed)
Conditions in all cases: 10 µM unless noted

The test system of assay [1] is DU-145 prostate.
The test system of assay [2] is K-562 leukemia.
Assay [3] relates to MALME-3M melanoma.
Assay [4] relates to MDA-MB-231 breast.
The subject of assay [5] is RXF 393 renal.
Assay [6] concerns SF-268 CNS.
For assay [7], the system named is SF-295 CNS.
For assay [8], the system named is SF-539 CNS.
In assay [9] the test system is UACC-257 melanoma.
Assay [10] relates to M14 melanoma.
Assay [11] concerns HCT-15 colon.
Assay [12] deals with HT29 colon.
For assay [13], the system named is SNB-75 CNS.
Assay [14] has as its system U251 CNS.
The test system of assay [15] is PC-3 prostate.
Assay [16] has as its system SK-MEL-5 melanoma.
The test system of assay [17] is UACC-62 melanoma.
In assay [18] the test system is LOX IMVI melanoma.
For assay [19], the system named is SK-MEL-28 melanoma.

The structures appear in SMILES notation. This is part of a sample that, as a whole, favours compounds with a hit. Of some 83,000 tested, about 20% had one in any assay.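 Treatment: one concentration, 48 hours, 96-well format. Scoring: percent growth, with anything below 10 considered active.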 A number with no mark means an inactive call. Calls of active or inactive are those of the source.

For `COc1ccc(-c2nc(/C=C3\C(=O)N(C)c4ccccc43)c3ccccn23)cc1`, the growth in assay [1] is 93%; in assay [2] it was 95.9%; in assay [3] it was 72.5%; in assay [4] it was 85.2%; in [5], 67.4%; in [6], 66%. For the same compound, the growth in [7] is 83.2%; in [8], 72.7%; in [9] it was 86%; in [10], 99.1%; in assay [11] it was 90%; in assay [12], 96.8%. For the same compound, the growth in assay [13] was 51.1%; in [14] it was 75.1%; in [15], 86.9%; in assay [16], 65.5%; in assay [17], 68.5%; in assay [18] it was 65.2%. Besides, the growth in assay [19] is 99.6%.

For the compound `CC(=O)OC[C@]12CC[C@@H]([C@@H](C)c3nnc(-c4ccncc4)o3)[C@@H]1[C@H]1CC[C@@H]3[C@@]4(C)CC[C@H](OC(C)=O)C(C)(C)[C@@H]4CC[C@@]3(C)[C@]1(C)CC2`, the growth in assay [1] was 102%; in assay [2] it was 46.4%; in assay [3], 99.7%; in assay [4], 76.3%; in [5], 104%; in assay [6] it was 92%. For the same compound, the growth in [7] was 74.9%; in assay [8], 94.2%; in assay [9], 75.3%; in assay [10], 91%; in assay [11], 77.5%; in assay [12] it was 63.8%. For the same compound, the growth is 103% in [13]; 64.1% in assay [14]; 33.5% in assay [15]; 74.3% in assay [16]; 58.2% in [17]; 77.2% in assay [18]. Besides, the growth in [19] is 92.8%.

Take `CN1CCN(CCOc2ccc(-c3cnc4c(-c5cccc(F)c5F)cnn4c3)cc2)CC1`: the growth is 8.58% (active) in assay [1]; -31.3% (active) in [2]; -44% (active) in assay [3]; 85% in [4]; 97% in assay [5]; 25.3% in assay [6]. Besides, the growth in assay [7] is -3.66% (active); in assay [8], -72.5% (active); in assay [9], -19.1% (active); in assay [10], -78.9% (active); in assay [11] it was -8.62% (active); in assay [12], -46.1% (active). The growth is 115% in [13]; -32.4% (active) in assay [14]; 90.5% in [15]; -32.4% (active) in [16]; -36.1% (active) in [17]; -95.8% (active) in [18]. For the same compound, the growth in [19] was -18.7% (active).

Consider `COC(=O)C(Cc1ccccc1)NC(=O)c1ccc(NC(=O)c2[nH]c(C)c(Cl)c2Cl)c(OC(C)C)c1` (stereo not drawn), for which the growth in assay [1] was 77.6%; in [2], 42.1%; in assay [3], 71.4%; in assay [4] it was 66.3%; in [5], 128%; in assay [6], 86.4%. In addition, the growth was 87.5% in assay [7]; -17.9% (active) in [8]; 101% in [9]; 51.3% in assay [10]; 40.5% in [11]; 58% in assay [12]. Moreover, the growth in [13] was 62.6%; in assay [14], 22.3%; in assay [15], 11.4%; in assay [16] it was 97.7%; in assay [17], 90.6%; in assay [18] it was 34.1%. Further, the growth in assay [19] is 102%.

As for `C#CC#CC#CC#CC#CC#CC#CC#CC[C@@H]1OC[C@@H](COC(=O)O[C@@H](C(=O)O[C@H]2C[C@@]3(O)[C@@H](OC(=O)c4ccccc4)[C@@H]4[C@]5(OC(C)=O)CO[C@@H]5C[C@H](O)[C@@]4(C)C(=O)[C@H](OC(C)=O)C(=C2C)C3(C)C)[C@@H](NC(=O)c2ccccc2)c2ccccc2)O1`, the growth was 102% in assay [1]; 7.18% (active) in [2]; 37.4% in assay [3]; 5.64% (active) in assay [4]; -12.3% (active) in assay [5]; 94.5% in assay [6]. Besides, the growth is 0.0837% (active) in assay [7]; -8.27% (active) in assay [8]; 95.5% in assay [9]; -6.06% (active) in assay [10]; 11% in assay [11]; 101% in [12]. In addition, the growth is 90.1% in [13]; 96.3% in [14]; 11.1% in assay [15]; 22.1% in assay [16]; 25.2% in [17]; 22.2% in assay [18]. Also, the growth in [19] is 55.4%.

On to `O=S(=O)(Oc1ccc(Br)cc1)c1ccc(Cl)cc1`, for which the growth in assay [1] is 93.8%; in [2] it was 108%; in assay [3], 85.5%; in assay [4], 117%; in assay [5], 114%; in [6], 99.2%. Also, the growth is 94.6% in assay [7]; 110% in assay [8]; 118% in assay [9]; 94.3% in assay [10]; 97.6% in [11]; 99% in assay [12]. In addition, the growth in [13] was 121%; in assay [14], 106%; in assay [15], 91.7%; in assay [16] it was 101%; in [17], 98.6%; in assay [18], 95.1%. Further, the growth in [19] is 103%.

For `O=C1/C(=C2\SC(=S)N(C3CC3)C2=O)SC(=S)N1C1CC1`, the growth was 105% in assay [1]; 103% in assay [2]; 99.2% in assay [3]; 101% in assay [4]; 97.3% in assay [5]; 95.1% in assay [6]. The growth in [7] was 98.6%; in assay [8], 103%; in assay [9], 94.9%; in assay [10], 96.3%; in assay [11] it was 101%; in assay [12] it was 107%. For the same compound, the growth in assay [13] was 81.9%; in assay [14], 99.6%; in assay [15], 92%; in assay [16], 97.4%; in [17] it was 94.6%; in assay [18] it was 88.8%. Moreover, the growth in assay [19] is 106%.
